SMILES strings stand for the structures. Records with an inconclusive call do not appear. The source made the active and inactive calls. The call rests on the fitted dose curve; in most records, active means well fitted cell-killing curve with a large enough effect in the repeat runs; inconclusive means weak or mixed curves; inactive means flat fitted curve, though single readings scatter.

Results on 40 molecules are retold here after PubChem BioAssay (Tox21).

The nature of the assay: qHTS RealTime-Glo MT Cell Viability Assay in HepG2 cells - 16 hour (AID 1224885). Further: nearly all actives have a fitted effect of over 50% in size. The settings on record: RealTime-Glo luminescence; series mostly up to 76.8 µM. An excerpt: U.S. Tox21 Program National Center for Advancing Translational Sciences [NCATS] NIH Chemical Genomics Center [NCGC] U.S. Environmental Protection Agency [EPA] National Institutes of Environmental Health Sciences [NIEHS] National Toxicology Program [NTP] U.S. Food and Drug Administration [FDA] Tox21 Assay Overview: Measure of cell viability is critical in the cell-base assay. Analysis of cell viability is necessary for the characterization of cell responses to cytotoxic drugs and environmental stress. A RealTime-Glo MT Cell Viability Assay to monitor cell viability in real time of continues cell culture during 40 hours of compound treatment was used to screen Tox21 10K library compounds in HepG2 cells. The RealTime-Glo MT Cell Viability Assay is a nonlytic, homogeneous, bioluminescent method to measure cell viability in real time using a simple, plate-based method. The assay involves adding NanoLuc luciferase and a cell-permeant prosubstrate to cells in culture. Viable cells reduce the proprietary prosubstrate to generate a substrate for NanoLuc luciferase. This substrate diffuses from cells into the surrounding culture medium, where it is rapidly used by the NanoLuc Enzyme to produce a luminescent signal. The signal correlates with the number of viable cells, making the assay well suited for cytotoxicity studies.
Tox21 Assay Protocol Summary: The mixture of HepG2 cell suspension and reagents were dispensed at 600cells/6 ul/well in 1536-well tissue culture treated black solid bottom plates using a Multidrop dispenser. After the assay plates were incubated at a 37 C/5% CO2 incubator for 5 hours, 23 nL of compounds dissolved in DMSO, positive and negative controls was transferred to the assay plate by a pintool work station. The plates were incubated at 37 C for 40 hours. The luminescence intensity were measured at 0h, 8h, 16h, 24h, 32h and 40h time points using ViewLux plate reader during compound treatment.
(In general: Quantitative high-throughput screening tests each substance at several concentrations.)
Consider `CCCCCCCCCCCCOC(C)=O`, for which the molecule was called inactive.
With `C1=CCC(c2ccccc2)CC1` (stereo not given) the entry was “inactive”.
The result for `CCN(CCO)c1cccc(C)c1` reads “inactive”.
With `CCCCCCCCCCCCC1CO1` (stereo not given) the entry was “inactive”.
Turning to `CCOC(=O)CC(CC(=O)OCC)(OC(C)=O)C(=O)OCC`, the molecule was called inactive.
The result for `CC(=O)Nc1ccc(C)cc1` reads “inactive”.
With `Nc1cc(Cl)cc(S(=O)(=O)O)c1O` the entry was “inactive”; with `CC(=O)N(CC(O)CO)c1c(I)c(C(=O)NCC(O)CO)c(I)c(C(=O)NCC(O)CO)c1I` (stereo not given), “inactive”.
With `CCC(O)C(C)(C)C` (stereo not given) the entry was “inactive”.
`CC(C)COC(=O)/C=C/c1ccccc1`: the result was inactive.
The result for `CCCOCCOCCOCCO` reads “inactive”; that for `O=C(O)c1ccc(OCCN2CCCCC2)cc1`, “inactive”.
`CCOC(=O)CCCCCCCCC(=O)OCC`: the molecule was called inactive.
The result for `C/C=C(\C)C(=O)OCC/C=C\CC` reads “inactive”; that for `CCCCCC1CCCC(=O)O1` (stereo not given), “inactive”; that for `Cc1oc(=O)oc1CN1CCN(c2cc3c(cc2F)c(=O)c(C(=O)O)c2n3C(C)S2)CC1` (stereo not given), “inactive”.
For `CCOC(=O)CCc1ccccc1`, the molecule was classed as inactive.
Regarding `COc1ccc(N=Nc2cc(C)c(N=Nc3ccc(S(=O)(=O)O)cc3)cc2OC)cc1`, the result was inactive.
With `O=C(O)c1ccccc1C(=O)OCc1ccccc1` the entry was “inactive”.
The result for `CCCCC[Si](OCC)(OCC)OCC` reads “inactive”; that for `C=C(C)C(=O)OCCCCCCOC(=O)C(=C)C`, “inactive”.
With `C=CCOCC(CO)(COCC=C)COCC=C` the entry was “inactive”.
On to `Nc1ccnc(=O)[nH]1`, for which the molecule was classed as inactive.
Regarding `NC(=O)NC(=O)Cc1ccccc1`, the call was inactive.
The result for `C[C@H](CCC(=O)NCC(=O)O)[C@H]1CC[C@H]2[C@@H]3[C@H](O)C[C@@H]4C[C@H](O)CC[C@]4(C)[C@H]3C[C@H](O)[C@]12C` reads “inactive”.
The result for `N#CCCOCCOCCC#N` reads “inactive”; that for `CC(C)SCc1ccco1`, “inactive”.
The result for `CCCCCCCCC(=O)OCC` reads “inactive”.
Take `CC(C)CCCCCCOC(=O)C1CCCCC1C(=O)OCCCCCCC(C)C` (stereo not given): the molecule was called inactive.
The result for `COCC(=O)Nc1c(I)c(C(=O)NCC(O)CO)c(I)c(C(=O)N(C)CC(O)CO)c1I` (stereo not given) reads “inactive”; that for `COc1ccc(NS(=O)(=O)c2ccc(N)cc2)nn1`, “inactive”; that for `CCCCCCCCOC(C)=O`, “inactive”.
With `CCCCC(CC)CNC(=O)CC(C)OC(=O)CCC(=O)O` (stereo not given) the entry was “inactive”; with `CCCCOC(=O)C(C)OC(=O)CCC` (stereo not given), “inactive”; with `O=C(O)/C=C/c1ccccc1`, “inactive”.
The result for `CCCCCC1Nc2cc(C(F)(F)F)c(S(N)(=O)=O)cc2S(=O)(=O)N1` (stereo not given) reads “inactive”; that for `Nc1ccc(C(=O)OCC(O)CO)cc1` (stereo not given), “inactive”; that for `COC(/C=C(\C)CCC=C(C)C)OC`, “inactive”.
Regarding `Cc1c(C(C)C)c(=O)n(-c2ccccc2)n1C`, the molecule was called inactive.
The result for `CCNC(=O)NCCCOc1cccc(CN2CCCCC2)c1` reads “inactive”.
